Experimental data as given in publication PMC6212790, “How bacterial xenogeneic silencer rok distinguishes foreign from self DNA in its resident genome”.
In all, about 33,000 sequences were measured (“e-score”: median about -0.037, highest 2% from about 0.34 on). The sample holds the highest values, similar sequences and a random draw of the others, so the mix is not that of the screen.

What follows are sequences tested against T1, GST-Rok (full length) (Bacillus subtilis subsp. subtilis str. …, UniProt O34857 1-191) (assay: protein binding microarray; Rok is a gene silencer of Bacillus subtilis; high values mean tight binding). Conditions: protein: recombinant; tags: GST (pTH5325, pDEST15-Magic modified); dsDNA, one strand shown.
T1 sequence: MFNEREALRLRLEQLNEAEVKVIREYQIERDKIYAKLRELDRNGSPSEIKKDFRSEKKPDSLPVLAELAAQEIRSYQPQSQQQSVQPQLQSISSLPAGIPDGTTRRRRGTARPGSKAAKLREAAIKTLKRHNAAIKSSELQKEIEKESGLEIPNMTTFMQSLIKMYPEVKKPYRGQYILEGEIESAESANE
In short: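 Each has a 25-mer constant primer and a 35-mer variable part from a de Bruijn sequence of order 10, covering every non-palindromic 8-mer at least 32 times (palindromic 16). Preference for each 8-mer is given as a rank-based, unitless enrichment score (E-score). Its range runs from 0.5 (most favored) to −0.5 (most disfavored).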

Sequence	binding signal [E-score]
CTCCATAC	0.166
CCGCTGAC	-0.15
AAGTTGAG	-0.123
AGAATGAA	0.111
AATAGGAG	0.0707
AACGACGA	0.183
ACACACCG	0.0452
ATACTAGG	0.225
ATGGGCCG	-0.146
GTAAACTA	0.351
ACTATAAG	0.268
AAATTCTT	0.0789
GAGTTGAA	0.00685
AGAACTAG	0.298
CAATTGTA	0.339
AAAATTTA	0.293
TATATTGA	0.278
AAAGAACA	-0.199
ATTATACG	0.381
CAATAGTG	0.287
AATATGCA	0.304
ATCGTTTA	-0.0103
CATTGACA	0.0572

Sequence	binding signal [E-score]
AGGAATGC	-0.0829
GCTACCAC	0.188
CTCTATCA	-0.0321
ACGGTAAA	0.349
AGAAGTAT	0.334
AGTATACC	0.164
ACATCGGA	0.06
CGAACTGC	-0.11
CGATCTAA	-0.00615
GGCTTCAA	-0.0517
AAACAGCT	0.0473
GACGTAGC	0.0184
AATACATG	0.108
AAATGATA	0.37
GTAATCCA	0.00713
AATTTACC	0.296
GCTAGTTA	0.337
GATAATTA	0.223
CTAGTATA	0.409
GTACGGCA	-0.048
AAATTATG	0.215
ACACATGA	0.211
AATTGGTC	0.0556

Sequence	binding signal [E-score]
ATAGGTAG	0.41
ATATTATC	0.319
AGTTAAGC	-0.0477
GTGGTAAA	0.192
ACTAATAC	0.265
AGTAATTG	0.29
AAGTTTGA	-0.0342
AGTAATAC	0.26
ATATATTG	0.372
CAATCTAG	0.285
CGTTAAGA	-0.0916
ATAATTCA	0.21
GAACTGAA	-0.118
CTATGTAC	0.186
CTCCCAAC	-0.0944
GAGTACTA	0.13
CATTACCG	0.00887
GGAGTTTA	0.0513
TCTTTCCA	-0.0837
ATATACAA	0.389
ATATAGTA	0.456
CGTGGAGA	0.119
AATTTTAC	0.355

Sequence	binding signal [E-score]
GGCTGTAC	-0.102
ACCATCTA	0.351
AAAACTCT	0.171
GTCAACAA	0.0786
ACATAACC	0.0404
AAATAGTC	0.119
ACCTCCAA	-0.0283
TAATTTCA	0.273
GAACTAGC	0.176
CCATATAC	0.251
GATAATAA	0.369
CCATGTAC	0.193
TGTGAGAA	0.216
ATTCTATA	0.247
GTAAACAA	0.0786
ATCTAGCA	0.339
AATTTGTA	0.352
GTATAAGA	0.199
GAAGTTGC	0.0518
CATCGTAA	0.169
ATGTATAA	0.385
ACGAAACA	0.0691
AACGACAG	0.0268

Sequence	binding signal [E-score]
CGTTCCTC	-0.0344
ACAAGAAA	-0.0731
ATAGATAT	0.374
AGTAGGAA	0.231
GTTATTTA	0.197
CCATCTAG	-0.0113
GGTAGAAC	0.374
AGCCTTAG	-0.181
CAGGTGCA	-0.198
AGCTATCA	0.336
AACGTAGT	0.0637
ATAGGAAG	0.0173
ATTAGTAA	0.314
GGTATAGA	0.222
AACATCTA	0.236
TATAGTAA	0.389
ACTAGCTA	0.347
CGTAGTAA	0.198
GTACTATA	0.444
CTCTACAA	0.0924
